BAZ2B inh = BAZ2B (human) inhibition; Q9UIF8; AID 504333; 360,000 tested, 4.4% active; AlphaScreen BAZ2B-H3K14Ac peptide displacement; Potency, µM (series often up to 114 µM), actives largely listed as inhibitors; also: nearly all actives have a fitted effect of over 60% in size
Target sequence (Q9UIF8 whole entry, looked up): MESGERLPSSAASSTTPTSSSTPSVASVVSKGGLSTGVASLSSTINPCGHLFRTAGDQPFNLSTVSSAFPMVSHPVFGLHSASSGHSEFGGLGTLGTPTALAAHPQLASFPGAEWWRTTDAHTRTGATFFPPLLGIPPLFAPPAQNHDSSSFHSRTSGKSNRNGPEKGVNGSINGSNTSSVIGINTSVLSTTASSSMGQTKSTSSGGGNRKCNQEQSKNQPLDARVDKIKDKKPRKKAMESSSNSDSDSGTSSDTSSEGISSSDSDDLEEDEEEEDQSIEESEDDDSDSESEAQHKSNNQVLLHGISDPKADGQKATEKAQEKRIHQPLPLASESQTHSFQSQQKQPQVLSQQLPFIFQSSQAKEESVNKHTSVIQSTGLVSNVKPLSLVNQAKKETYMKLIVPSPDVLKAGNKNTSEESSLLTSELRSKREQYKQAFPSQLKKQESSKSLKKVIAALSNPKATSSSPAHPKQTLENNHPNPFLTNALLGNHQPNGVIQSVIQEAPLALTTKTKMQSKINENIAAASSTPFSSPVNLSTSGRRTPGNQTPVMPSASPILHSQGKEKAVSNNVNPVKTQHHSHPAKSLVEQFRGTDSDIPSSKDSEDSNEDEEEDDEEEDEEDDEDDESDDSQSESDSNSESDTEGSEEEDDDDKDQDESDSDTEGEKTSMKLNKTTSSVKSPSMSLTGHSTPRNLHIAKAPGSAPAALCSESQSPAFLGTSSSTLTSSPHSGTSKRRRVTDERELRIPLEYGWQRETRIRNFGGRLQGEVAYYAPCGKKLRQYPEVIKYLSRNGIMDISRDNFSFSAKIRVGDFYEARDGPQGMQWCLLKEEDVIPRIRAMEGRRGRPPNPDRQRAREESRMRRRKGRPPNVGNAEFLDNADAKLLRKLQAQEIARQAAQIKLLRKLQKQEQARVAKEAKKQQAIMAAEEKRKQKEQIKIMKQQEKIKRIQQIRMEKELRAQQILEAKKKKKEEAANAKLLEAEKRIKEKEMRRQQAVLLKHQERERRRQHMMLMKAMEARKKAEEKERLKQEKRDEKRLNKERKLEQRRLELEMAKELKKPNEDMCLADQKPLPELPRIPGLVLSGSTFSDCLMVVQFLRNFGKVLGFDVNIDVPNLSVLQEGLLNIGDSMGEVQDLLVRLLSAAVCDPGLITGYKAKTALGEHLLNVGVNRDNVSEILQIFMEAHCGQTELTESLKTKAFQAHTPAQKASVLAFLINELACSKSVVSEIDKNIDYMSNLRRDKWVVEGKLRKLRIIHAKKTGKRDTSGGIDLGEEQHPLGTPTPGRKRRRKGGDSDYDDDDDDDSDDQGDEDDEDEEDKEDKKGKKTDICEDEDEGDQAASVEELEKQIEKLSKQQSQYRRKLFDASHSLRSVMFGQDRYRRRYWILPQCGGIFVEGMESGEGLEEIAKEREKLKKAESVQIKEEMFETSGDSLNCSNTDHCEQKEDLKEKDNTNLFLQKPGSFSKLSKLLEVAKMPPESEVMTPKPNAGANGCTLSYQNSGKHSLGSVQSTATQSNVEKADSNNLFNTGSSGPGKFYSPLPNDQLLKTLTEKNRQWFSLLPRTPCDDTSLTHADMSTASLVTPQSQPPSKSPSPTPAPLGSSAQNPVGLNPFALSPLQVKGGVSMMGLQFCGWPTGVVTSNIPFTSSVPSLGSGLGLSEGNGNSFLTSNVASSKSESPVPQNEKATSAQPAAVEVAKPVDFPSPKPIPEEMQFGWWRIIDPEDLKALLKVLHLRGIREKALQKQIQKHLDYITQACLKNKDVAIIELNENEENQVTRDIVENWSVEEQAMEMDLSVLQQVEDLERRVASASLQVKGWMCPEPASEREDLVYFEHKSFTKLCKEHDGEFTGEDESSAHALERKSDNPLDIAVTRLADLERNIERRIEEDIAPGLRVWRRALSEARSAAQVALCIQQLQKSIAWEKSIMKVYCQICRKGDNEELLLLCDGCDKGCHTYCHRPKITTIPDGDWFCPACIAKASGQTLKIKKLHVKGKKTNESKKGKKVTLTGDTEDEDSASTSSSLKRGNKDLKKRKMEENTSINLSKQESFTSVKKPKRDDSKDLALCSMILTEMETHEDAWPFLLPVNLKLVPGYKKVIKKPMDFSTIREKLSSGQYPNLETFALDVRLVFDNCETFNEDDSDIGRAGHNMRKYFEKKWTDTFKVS
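Compounds, titrated to a top concentration of 110 uM, were incubated 30 min at room temperature with preformed BAZ2B/acetyl-K14 H3 peptide complex (50 nM each). Proximity signal was measured by AlphaScreen after 20 min with beads.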
G9a block = inhibitors of human histone lysine methyltransferase G9a. G9a H3K9 monomethylation, AlphaScreen, 2 h. 350,000 tested, 8.8% active. AID 504332. Potency, µM (doses to about 102 µM), actives largely listed as inhibitors. Q96KQ7; also: nearly all actives have a fitted effect of over 75% in size
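Signal arises when biotinylated H3K9 peptide, once monomethylated, bridges streptavidin donor and antibody-captured acceptor beads. Enzyme at 20 nM was preincubated 15 min with test compounds; peptide 500 nM and SAM 20 uM then reacted for 2 h.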
JMJD2A Tudor = inhibitors of human JMJD2A Tudor domain; O75164; AlphaScreen JMJD2A-Tudor / H3K4me3 peptide binding; Potency, µM (series often up to 114 µM), usual class: inhibitors; 390,000 tested, 4.4% active; also: nearly all actives have a fitted effect of over 50% in size
CtBP-E1A blk = blocks the CtBP interaction with E1A; AlphaScreen GST-E1A/His-CtBP binding, 1536-well; stronger effect = lower value; activity change, % (concentration not given with the values); 340,000 tested, 0.49% active; AID 651724; in the data active = activity change below about -65%; inconclusive = mostly about -30% to -63%
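Protein mix (5X: 125 nM each GST-E1A, His-CtBP) was incubated with pinned compound 2 h at 37 deg C in dark, in 50 mM Tris pH 8.0 buffer with 300 mM NaCl. Glutathione donor and nickel acceptor beads followed; AlphaScreen signal read after 1 h.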
Six1-Eya2 blk = blocks human Six1 binding to Eya2; Q15475+O00167; AlphaScreen GST-Six1/His-Eya2 binding, biochemical; stronger effect = lower value; activity change, % (test concentration not listed); 360,000 tested, 0.56% active; in the data active = activity change below about -65%; inconclusive = mostly about -30% to -63%
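Six1/Eya2 binding was read as AlphaScreen signal after compounds were pinned into GST-Six1 plus His-tagged Eya2 (5X stock 250/500 nM) in pH 8.0 Tris/NaCl/TCEP buffer, beads added, then incubated 1 h, 37 C, dark.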
HP1b binding inh = blocks HP1-beta chromodomain binding to methylated histone tails; P83916; Potency, µM (titrated, usually from 114 µM), actives largely listed as inhibitors; AlphaScreen HP1-beta / biotin-H3K9me3 peptide binding; 390,000 tested, 0.56% active; also: nearly all actives have a fitted effect of over 70% in size
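AlphaScreen: HP1-beta (50 nM) preformed 30 min with biotin-H3(1-18)K9me3 peptide (50 nM) in PBS pH 7.4, 0.01% Tween-20. Compound added for 30 min at RT, then streptavidin donor/nickel chelate acceptor beads (10 ug/mL) for 30 min.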
Each line names hits and unclear results; the compound was inactive in the other large screens; ! = a repeat was not active. Rows were chosen to be rich in hits. Some 10% of all compounds tested hit in one or more screens of this group. Unless noted, calls follow the shape of the dose curve; as a rule, active = well fitted inhibition curve with a large enough effect; inconclusive = small, poorly fitted or top-dose-only effect; inactive = no such curve, though single readings can be large or run the other way.

COc1cc(CNn2cn[nH]c2=S)cc(Cl)c1OCc1ccccc1	G9a block 10µM
COc1ccc(CCNC(=O)C(C)n2nc(C)c3sc4ccccc4c3c2=O)cc1OC (stereo unspecified)	none (no result: CtBP-E1A blk, Six1-Eya2 blk)
CCOc1c(Cl)cc(C(=O)N(Cc2ccc(N(C)C)cc2)Cc2ccco2)cc1Cl	BAZ2B inh 13µM, G9a block inconclusive, JMJD2A Tudor 13µM (no result: CtBP-E1A blk, Six1-Eya2 blk)
O=C(O)/C=C/C(=O)Nc1ccc(Cl)cc1C(=O)c1ccccc1	G9a block 32µM
CCOC(=O)c1ccc(N2C(=O)CC(Sc3ncccn3)C2=O)cc1 (stereo unspecified)	G9a block inconclusive (no result: CtBP-E1A blk)
CCOC(=O)c1c(C)oc2ncnc(Nc3ccc(OCC)cc3)c12	none (no result: CtBP-E1A blk, Six1-Eya2 blk)
COc1ccc(-c2ccc3c(c2)S(=O)(=O)c2cccc(C(=O)N4CCN(C5CCCCC5)CC4)c2C3=O)cc1OC	JMJD2A Tudor 79µM (no result: BAZ2B inh, G9a block)
O=C1C(=O)N(Cc2cccnc2)C(c2cccc([N+](=O)[O-])c2)/C1=C(\O)c1ccc2c(c1)OCCO2 (stereo unspecified)	G9a block inconclusive, JMJD2A Tudor 56µM
COc1ccc(C(=O)N(Cc2ccco2)Cc2ccco2)cc1	none (no result: CtBP-E1A blk, Six1-Eya2 blk)
Cc1cnc(NC(=O)C2COc3ccccc3O2)s1 (stereo unspecified)	BAZ2B inh inconclusive, G9a block 35.5µM, JMJD2A Tudor inconclusive
CCC1CN(C(=O)N2CCC(C(=O)NCCC3=CCCCC3)CC2)c2ccccc2O1 (stereo unspecified)	none (no result: CtBP-E1A blk, Six1-Eya2 blk)
COc1cccc(NC(=S)Nc2cc(C(=O)O)ccc2N2CC3CC(C2)c2cccc(=O)n2C3)c1 (stereo unspecified)	G9a block 39.8µM (no result: CtBP-E1A blk)
O=C(/C=C/c1ccc2c(c1)OCO2)Nc1c(C(=O)O)[nH]c2ccccc12	BAZ2B inh inconclusive, G9a block 11µM, JMJD2A Tudor inconclusive
CCCOc1cccc(C2/C(=C(/O)c3ccc(OC)cc3)C(=O)C(=O)N2CCN(C)C)c1 (stereo unspecified)	G9a block 50µM
CCOC(=O)C1(C)CCCCCN1C(=O)c1ccc(C(=O)OC)cc1 (stereo unspecified)	none (no result: BAZ2B inh, G9a block, JMJD2A Tudor, HP1b binding inh)
CCOC(=O)[C@]12CCC=C1N(CCC1=CCCCC1)C(=O)[C@H](CC(=O)N1CCOCC1)C2	none (no result: BAZ2B inh, G9a block, JMJD2A Tudor, HP1b binding inh)
O=C(CSc1ccc(-c2ccco2)nn1)N1CCCC1	G9a block inconclusive
CCOc1ccc(C(=O)NCC(=O)OCc2cc(C(C)=O)ccc2OC)cc1	G9a block 45µM
Cc1[nH]n(-c2ccccc2)c(=O)c1C=NCc1ccncc1	none
CC(=O)c1ccc(NC(=S)N2CCN(CCO)CC2)cc1	none
COC1=C(N)C(=O)c2nc(-c3nc(C(=O)O)c(C)c(-c4ccc(OC)c(OC)c4O)c3N)ccc2C1=O	G9a block inconclusive, JMJD2A Tudor 89.1µM, CtBP-E1A blk inconclusive, Six1-Eya2 blk inconclusive
N#Cc1c(NC(=O)CSc2nc(N)cc(=O)[nH]2)sc2c1CCCCCC2	G9a block 45µM
COc1ccc(N2CCN(Cc3cc4c(cc3Br)OCCO4)CC2)cc1	BAZ2B inh 13µM, G9a block 28µM, JMJD2A Tudor 22µM, Six1-Eya2 blk inconclusive, HP1b binding inh inconclusive
NC(=O)CC(NC(=O)c1ccccc1)c1ccc(N2CCN(c3ccccn3)CC2)c([N+](=O)[O-])c1 (stereo unspecified)	G9a block 79µM
COc1ccc(CN2CCC(C(=O)NCCc3ccc(OC)c(OC)c3)CC2)c(OC)c1	none
CCC(=O)C1=C(c2ccc(F)cc2)N(C(=O)CC)n2c(nnc2-c2ccc(OC)cc2)S1	none (no result: CtBP-E1A blk, Six1-Eya2 blk)
COc1cccc(-c2sc3ccc(OC)cc3c2-c2ccc(OCCN(C)C)cc2)c1	JMJD2A Tudor 28.2µM, Six1-Eya2 blk inconclusive, HP1b binding inh inconclusive (no result: BAZ2B inh, G9a block)
O=C(Nc1ccccc1C(=O)O)c1ncn[nH]1	BAZ2B inh inconclusive, G9a block 10µM, Six1-Eya2 blk inconclusive
CN(CC(=O)Nc1ccccc1C(F)(F)F)C(=O)C1CC1	none

Source: PubChem BioAssay (National Center for Advancing Translational Sciences (NCATS))
